Experimental data taken from the supplement of paper PMC10849652.
Targets with a hit are over-represented here; the source holds about 7,900 in all. About 0.6% of all pairs of compound and target were hits. Values without a mark were called inactive.

Compound: C1=CC=C(C=C1)[C@H](COC2=CC3=C(C=C2)NC(=O)N3)NC(=O)C4=CC=CN(C4=O)CC5=CC(=C(C=C5)F)F
Experiment: log2 fold change, soluble protein after heating vs DMSO (PISA); higher = thermal stabilisation; K562 cells, 10 uM, 30 min; active = over 0.2 and 3.5 SD of the protein, either way, in both replicates (recomputed)
Method in brief: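 Values are thermal stability changes relative to control samples and are taken from duplicates. They are stated as log2 fold changes. Before quantification by TMTpro 16plex LC-MS/MS with equalised channel sums, K562 cells at 2×10^6 cells/mL were treated with 10 μM compound for 30 min, heated in aliquots for 3 min across 48°C-58°C, pooled, extracted in PBS with 0.5% NP-40 at 4°C, and centrifuged at 21,000xg for 90 min to give the soluble supernatant.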

Chain of UniProt P49189 (P49189 whole entry, looked up): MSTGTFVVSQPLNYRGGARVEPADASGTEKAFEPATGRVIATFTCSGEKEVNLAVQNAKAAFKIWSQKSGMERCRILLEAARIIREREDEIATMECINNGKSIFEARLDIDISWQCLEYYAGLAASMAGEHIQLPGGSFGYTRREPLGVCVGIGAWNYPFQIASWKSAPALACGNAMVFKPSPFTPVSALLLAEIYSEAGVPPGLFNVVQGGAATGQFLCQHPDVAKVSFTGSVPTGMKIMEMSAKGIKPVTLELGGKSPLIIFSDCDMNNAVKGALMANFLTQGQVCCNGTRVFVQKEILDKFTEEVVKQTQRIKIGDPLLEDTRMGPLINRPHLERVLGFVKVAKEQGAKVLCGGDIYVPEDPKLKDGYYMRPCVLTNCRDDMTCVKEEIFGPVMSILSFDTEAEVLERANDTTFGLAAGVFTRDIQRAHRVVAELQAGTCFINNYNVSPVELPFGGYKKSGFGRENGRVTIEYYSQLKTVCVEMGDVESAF
Chain of UniProt P33121 (P33121 whole entry, looked up): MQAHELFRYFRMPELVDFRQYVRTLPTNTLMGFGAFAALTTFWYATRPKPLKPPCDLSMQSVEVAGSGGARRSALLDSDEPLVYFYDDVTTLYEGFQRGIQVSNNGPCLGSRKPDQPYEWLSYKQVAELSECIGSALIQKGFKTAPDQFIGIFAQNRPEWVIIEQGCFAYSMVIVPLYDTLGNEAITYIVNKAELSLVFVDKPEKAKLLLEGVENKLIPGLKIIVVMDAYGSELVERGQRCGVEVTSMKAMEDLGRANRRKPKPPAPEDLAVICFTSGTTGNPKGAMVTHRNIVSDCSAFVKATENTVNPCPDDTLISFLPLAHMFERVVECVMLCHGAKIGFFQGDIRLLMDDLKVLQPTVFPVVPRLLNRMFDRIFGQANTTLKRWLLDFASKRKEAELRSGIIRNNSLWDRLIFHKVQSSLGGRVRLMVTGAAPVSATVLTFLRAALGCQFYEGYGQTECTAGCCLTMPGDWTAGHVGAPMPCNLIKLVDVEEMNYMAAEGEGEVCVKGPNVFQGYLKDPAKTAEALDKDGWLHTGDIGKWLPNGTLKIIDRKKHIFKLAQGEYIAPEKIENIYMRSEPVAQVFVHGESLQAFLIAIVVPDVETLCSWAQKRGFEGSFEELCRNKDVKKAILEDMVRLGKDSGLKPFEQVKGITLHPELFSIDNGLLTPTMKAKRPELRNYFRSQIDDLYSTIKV
Chain of UniProt Q13825 (Q13825 whole entry, looked up): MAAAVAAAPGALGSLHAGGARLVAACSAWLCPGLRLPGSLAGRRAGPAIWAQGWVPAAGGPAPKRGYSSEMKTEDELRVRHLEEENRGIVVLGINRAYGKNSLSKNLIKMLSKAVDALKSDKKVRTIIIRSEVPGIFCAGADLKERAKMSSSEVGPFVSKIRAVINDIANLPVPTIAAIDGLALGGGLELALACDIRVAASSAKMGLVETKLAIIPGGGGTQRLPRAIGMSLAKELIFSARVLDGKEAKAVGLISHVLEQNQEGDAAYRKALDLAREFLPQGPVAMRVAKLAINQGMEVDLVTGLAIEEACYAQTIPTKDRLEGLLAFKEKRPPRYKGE
Chain of UniProt P11117 (P11117 whole entry, looked up): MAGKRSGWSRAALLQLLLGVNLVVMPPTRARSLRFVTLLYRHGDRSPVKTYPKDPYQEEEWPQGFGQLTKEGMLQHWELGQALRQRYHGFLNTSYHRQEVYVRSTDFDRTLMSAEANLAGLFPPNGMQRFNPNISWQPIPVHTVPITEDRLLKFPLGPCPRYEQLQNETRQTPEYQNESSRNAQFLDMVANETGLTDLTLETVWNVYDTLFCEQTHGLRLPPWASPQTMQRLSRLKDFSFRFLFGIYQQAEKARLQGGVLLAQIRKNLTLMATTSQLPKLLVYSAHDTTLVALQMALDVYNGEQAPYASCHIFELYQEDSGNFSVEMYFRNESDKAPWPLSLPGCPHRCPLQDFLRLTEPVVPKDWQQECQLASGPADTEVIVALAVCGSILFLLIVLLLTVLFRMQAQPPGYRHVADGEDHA
Chain of UniProt P18085 (P18085 whole entry, looked up): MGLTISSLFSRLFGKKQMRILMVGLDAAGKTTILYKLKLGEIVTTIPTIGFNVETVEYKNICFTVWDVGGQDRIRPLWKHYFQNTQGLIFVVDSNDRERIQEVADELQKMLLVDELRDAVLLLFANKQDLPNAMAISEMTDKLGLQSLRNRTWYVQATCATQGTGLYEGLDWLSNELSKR
Chain of UniProt Q9BX63 (Q9BX63 whole entry, looked up): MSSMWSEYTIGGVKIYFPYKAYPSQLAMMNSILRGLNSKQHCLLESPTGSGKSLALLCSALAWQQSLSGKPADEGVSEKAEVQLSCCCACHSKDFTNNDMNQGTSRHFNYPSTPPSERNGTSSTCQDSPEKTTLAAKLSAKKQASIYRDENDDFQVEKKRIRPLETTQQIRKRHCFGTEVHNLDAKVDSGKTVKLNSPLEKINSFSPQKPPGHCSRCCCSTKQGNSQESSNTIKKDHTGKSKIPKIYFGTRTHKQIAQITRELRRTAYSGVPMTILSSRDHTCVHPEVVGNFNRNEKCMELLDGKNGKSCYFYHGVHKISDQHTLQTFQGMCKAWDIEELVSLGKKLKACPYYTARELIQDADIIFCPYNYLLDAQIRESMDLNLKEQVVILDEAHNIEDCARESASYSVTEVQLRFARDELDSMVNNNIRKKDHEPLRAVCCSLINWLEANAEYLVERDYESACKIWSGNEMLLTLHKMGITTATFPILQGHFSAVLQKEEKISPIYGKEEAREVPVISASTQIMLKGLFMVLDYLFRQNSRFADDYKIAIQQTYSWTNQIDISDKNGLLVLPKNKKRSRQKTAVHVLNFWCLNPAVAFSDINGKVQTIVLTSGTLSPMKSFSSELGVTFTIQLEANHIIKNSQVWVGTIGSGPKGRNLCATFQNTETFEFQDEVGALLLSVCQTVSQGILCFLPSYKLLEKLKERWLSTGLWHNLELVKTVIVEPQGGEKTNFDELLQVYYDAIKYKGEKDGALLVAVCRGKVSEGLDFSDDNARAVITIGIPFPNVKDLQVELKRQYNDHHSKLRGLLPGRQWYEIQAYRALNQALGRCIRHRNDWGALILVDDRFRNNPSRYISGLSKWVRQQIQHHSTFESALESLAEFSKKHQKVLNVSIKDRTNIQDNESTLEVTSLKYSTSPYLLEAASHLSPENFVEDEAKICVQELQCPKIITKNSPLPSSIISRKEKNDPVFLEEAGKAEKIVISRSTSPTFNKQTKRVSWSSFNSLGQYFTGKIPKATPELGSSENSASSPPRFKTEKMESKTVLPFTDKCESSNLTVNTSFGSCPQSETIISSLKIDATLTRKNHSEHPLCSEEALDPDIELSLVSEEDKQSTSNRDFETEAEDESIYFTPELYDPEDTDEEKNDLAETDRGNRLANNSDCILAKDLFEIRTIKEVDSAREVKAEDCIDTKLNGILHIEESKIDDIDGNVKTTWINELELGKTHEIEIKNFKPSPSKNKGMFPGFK
Chain of UniProt Q9UI12 (Q9UI12 whole entry, looked up): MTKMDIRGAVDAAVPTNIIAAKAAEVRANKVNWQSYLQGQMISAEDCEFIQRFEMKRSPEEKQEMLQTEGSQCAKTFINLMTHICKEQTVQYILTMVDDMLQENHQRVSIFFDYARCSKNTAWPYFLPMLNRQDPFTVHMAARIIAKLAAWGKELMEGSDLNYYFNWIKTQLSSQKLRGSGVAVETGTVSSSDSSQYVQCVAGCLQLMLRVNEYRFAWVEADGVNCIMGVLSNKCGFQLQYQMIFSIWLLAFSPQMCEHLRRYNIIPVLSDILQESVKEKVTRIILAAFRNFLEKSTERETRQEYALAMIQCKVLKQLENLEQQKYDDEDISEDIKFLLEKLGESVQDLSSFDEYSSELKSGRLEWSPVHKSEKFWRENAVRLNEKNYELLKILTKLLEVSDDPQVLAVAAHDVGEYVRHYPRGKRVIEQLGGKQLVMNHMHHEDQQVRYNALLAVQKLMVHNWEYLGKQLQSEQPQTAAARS
Chain of UniProt Q13685 (Q13685 whole entry, looked up): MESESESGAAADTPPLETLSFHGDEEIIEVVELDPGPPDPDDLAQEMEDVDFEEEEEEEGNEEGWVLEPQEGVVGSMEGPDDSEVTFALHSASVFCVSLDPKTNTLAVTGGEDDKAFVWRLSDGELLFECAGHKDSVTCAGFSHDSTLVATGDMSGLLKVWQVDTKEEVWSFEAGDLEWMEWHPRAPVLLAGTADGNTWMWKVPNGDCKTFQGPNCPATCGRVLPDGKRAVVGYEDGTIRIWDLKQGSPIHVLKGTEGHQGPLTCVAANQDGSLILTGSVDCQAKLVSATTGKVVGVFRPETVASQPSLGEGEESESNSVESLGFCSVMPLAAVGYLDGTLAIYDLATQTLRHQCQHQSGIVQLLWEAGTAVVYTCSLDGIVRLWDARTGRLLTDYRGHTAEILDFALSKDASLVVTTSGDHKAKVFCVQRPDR
Chain of UniProt P31751 (P31751 whole entry, looked up): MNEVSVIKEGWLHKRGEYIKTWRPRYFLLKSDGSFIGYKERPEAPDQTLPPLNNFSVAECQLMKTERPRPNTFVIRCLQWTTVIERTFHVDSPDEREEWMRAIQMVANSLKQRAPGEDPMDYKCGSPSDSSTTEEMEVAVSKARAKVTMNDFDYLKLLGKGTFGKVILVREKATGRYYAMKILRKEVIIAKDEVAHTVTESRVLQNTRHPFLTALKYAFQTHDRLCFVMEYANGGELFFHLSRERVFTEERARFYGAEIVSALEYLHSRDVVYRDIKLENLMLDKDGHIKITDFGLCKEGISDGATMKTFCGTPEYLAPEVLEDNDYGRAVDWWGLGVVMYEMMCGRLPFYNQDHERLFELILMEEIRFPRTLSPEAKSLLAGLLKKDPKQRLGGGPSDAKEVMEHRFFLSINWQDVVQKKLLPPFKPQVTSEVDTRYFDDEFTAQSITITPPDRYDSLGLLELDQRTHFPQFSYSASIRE
Chain of UniProt Q10589 (Q10589 whole entry, looked up): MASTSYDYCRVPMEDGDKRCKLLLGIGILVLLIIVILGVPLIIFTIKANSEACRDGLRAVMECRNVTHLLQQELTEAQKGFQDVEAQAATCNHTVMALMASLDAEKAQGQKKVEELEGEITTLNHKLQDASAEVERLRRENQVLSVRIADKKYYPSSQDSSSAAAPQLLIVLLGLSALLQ

Row | Target | log2 fold change
1 | ARL2BP (UniProt Q9Y2Y0) | -0.076
2 | BRD2 isoform 2 (UniProt P25440) | -0.257
3 | ATIC (UniProt P31939) | -0.023
4 | AIP (UniProt O00170) | -0.031
5 | ATP6V1H (UniProt Q9UI12) | -0.003
6 | ATG4B isoform 2 (UniProt Q9Y4P1) | -0.079
7 | ACP2 (UniProt P11117) | 0.027
8 | BRIP1 (UniProt Q9BX63) | 0.042
9 | ARF4 (UniProt P18085) | 0
10 | AGO1 (UniProt Q9UL18) | -0.05
11 | AGRN (UniProt O00468) | 0.06
12 | APOH (UniProt P02749) | -0.265
13 | ATF1 (UniProt P18846) | -0.054
14 | ADH5 (UniProt P11766) | 0.026
15 | BRK1 isoform 2 (UniProt Q8WUW1) | 0.018
16 | AP2B1 isoform 2 (UniProt P63010) | 0.023
17 | BSCL2 isoform 4 (UniProt Q96G97) | -0.07
18 | AKR1C2 (UniProt P52895) | 0

Row | Target | log2 fold change
19 | AP2A2 isoform 2 (UniProt O94973) | -0.021
20 | ACBD6 (UniProt Q9BR61) | -0.033
21 | ANXA5 (UniProt P08758) | -0.036
22 | ALDH9A1 isoform 3 (UniProt P49189) | -0.007
23 | ATP1A4 (UniProt Q13733) | -0.084
24 | ACP1 isoform 2 (UniProt P24666) | -0.107
25 | APPL1 (UniProt Q9UKG1) | -0.027
26 | ACSL1 (UniProt P33121) | -0.019
27 | AKT2 (UniProt P31751) | -0.124
28 | AHSA1 (UniProt O95433) | -0.035
29 | APOB (UniProt P04114) | 0.041
30 | AUH (UniProt Q13825) | 0.015
31 | BST2 (UniProt Q10589) | 0.056
32 | ATP6V1C1 (UniProt P21283) | -0.011
33 | ALDH9A1 (UniProt P49189) | 0.059
34 | AAMP (UniProt Q13685) | -0.015
35 | ADD1 isoform 3 (UniProt P35611) | 0.01
36 | AKT1 (UniProt P31749) | -0.068
